Bioassay records: PubChem BioAssay, several laboratories
An excerpt weighted towards active compounds, which were near 2.2% of everything screened.
Mot1-301 SUMO: SUMOylation pathway inhibition by Mot1-301 growth rescue | S. cerevisiae Mot1-301 growth rescue, ATP luminescence, 38.5C; percent above DMSO median, 100 means doubled | growth rescue, % at 18.8 µM | 1% of 320,000 active;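 active = every valid replicate shows activation above 250% relative to neutral control wells; inactive = the rest, any valid replicate at or below 250%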;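 note: OY570 slx delta 5 strain wells were the positive control but not used for scaling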
Efflux pump mplx: blocks antifungal efflux pumps in multiplex yeast assay. 0.44% of 330,000 active. inhibition, % at 10 µM. AID 485275. S. cerevisiae Candida pump triplex, Nile Red efflux;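 active = plate passing quality check with inhibition over a set limit, or well fluorescence over plate mean plus 4 SD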;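 note: Nile Red retained in pooled yeast measured as flow cytometry median fluorescence; 0% = buffer negative control and 100% = Enniatin B positive control; higher means more Nile Red kept so more efflux inhibition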
HGIII-sPLA2 inh: Blocks human group III sPLA2 activity; inhibition, % at 12.2 µM; Q9NZ20; AID 743126; QFRET BODIPY PC-A2 liposome hydrolysis, fluorescence; 0.56% of 370,000 active;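 active = inhibition above mean plus 3 SD of compounds lying within the high and low control bounds, cut at about 19% in these data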;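 note: 0% = median of test compound wells and 100% = no enzyme DMSO wells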
Target sequence (Q9NZ20 whole entry, looked up): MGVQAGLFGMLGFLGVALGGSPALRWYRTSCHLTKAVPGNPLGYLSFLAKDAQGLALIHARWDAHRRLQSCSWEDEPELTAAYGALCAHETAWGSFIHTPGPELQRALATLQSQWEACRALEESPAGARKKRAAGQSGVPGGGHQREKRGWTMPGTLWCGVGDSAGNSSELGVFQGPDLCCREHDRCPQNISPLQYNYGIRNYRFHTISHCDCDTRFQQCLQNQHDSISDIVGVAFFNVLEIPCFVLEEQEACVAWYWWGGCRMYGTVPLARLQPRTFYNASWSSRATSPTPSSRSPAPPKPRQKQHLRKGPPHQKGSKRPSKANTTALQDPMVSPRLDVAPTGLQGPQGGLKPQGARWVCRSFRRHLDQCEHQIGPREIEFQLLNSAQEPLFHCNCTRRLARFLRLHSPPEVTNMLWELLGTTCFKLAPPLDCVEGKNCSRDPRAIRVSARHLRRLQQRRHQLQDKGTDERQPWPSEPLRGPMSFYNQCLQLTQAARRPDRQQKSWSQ
SKN-1 block: blocks SKN-1 activity in C. elegans; AID 624304; C. elegans VP596 Pgst-4::GFP/RFP ratio, acrylamide-induced, 24 h; 0.49% of 360,000 active; inhibition, % at 21.8 µM;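 active = interference check ratio from 0.5 to 1.5 plus GFP to RFP signal ratio inhibition reaching or exceeding a fixed threshold, cut at about 30% in these data, passing the limit was not always enough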
sPLA2 confirm: human GIII-sPLA2 inhibition, confirmation; 34% of 2,000 active; recombinant hGIII-sPLA2, BODIPY PC-A2 QFRET fluorescence; inhibition, % at 12.2 µM; shares compounds with HGIII-sPLA2 inh;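 active = mean inhibition across triplicates above the hit cutoff set in the earlier primary screen, cut at about 19% in these data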;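 note: 0% = enzyme with DMSO and 100% = DMSO wells lacking enzyme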
535nm interf: 535nm fluorescence interference, HGIII-sPLA2 counter-screen; 8.5% of 2,000 active; inhibition, % at 12.2 µM; shares compounds with HGIII-sPLA2 inh; AID 743282; BODIPY FL product fluorescence interference, QFRET;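 active = average inhibition above the solvent-only control mean plus 3 SD, cut at about 6% in these data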;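 note: 0% = DMSO with substrate plus product and 100% = DMSO with substrate alone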
* hit, by the source's call; / = no result given.

SMILES	Mot1-301 SUMO	Efflux pump mplx	HGIII-sPLA2 inh	SKN-1 block	sPLA2 confirm	535nm interf
Cc1cc(OC(=O)c2cccc(C(F)(F)F)c2)c([N+](=O)[O-])c(=O)[nH]1	121	0	22*	4	-4	-4
COc1cc2ccccc2cc1C(=O)Nc1ccc(Cl)cn1	-10	0	-1	4	/	/
COCCNC(=S)N/N=C(\C)c1ccc(O)cc1	1	0	13	8	/	/
COc1ccc(N=C2SCC(c3ccc([N+](=O)[O-])cc3)=NN2CCO)cc1	61	0	-1	3	/	/
COc1ccc(-c2ccc3c(n2)CCCN3S(=O)(=O)c2c(C)noc2C)cc1	/	/	1	/	/	/
COc1ccc(S(=O)(=O)N2CCN(C(=O)COc3ccc4c(C)cc(=O)oc4c3)CC2)cc1	-10	/	0	/	/	/
Cc1cccc(NC(=O)CN2CCN(C(=O)C3CCC3)CC2)c1C	0	0	21*	-6	-7	-5
O=C(N1CCOCC1)C12CC3CC(C1)CC(n1cnc(Cl)n1)(C3)C2	-32	0	21*	-8	1	-3
Cc1ccc2[nH]c(-c3cccc(F)c3)cc(=O)c2c1	3	0	-5	5	/	/
C=CCn1c(O)c(N=NC(=S)Nc2ccccc2F)c2cc(S(=O)(=O)N3CCOCC3)ccc21	97	0	21*	-1	26*	-11
COc1cc(C(=O)COC(=O)C2CCCCC2)cc(OC)c1OC	-3	0	-1	19	/	/
CCCn1c(=O)c2ccccc2n2c(SCCOc3ccc(C)cc3)nnc12	-1	0	19*	1	10	-14
CCC1OC(C(C)C)Cc2[nH][nH]c(=O)c21 (configuration not stated)	/	/	-2	15	/	/
O=C(NNC(=S)Nc1ccc(Cl)cc1)c1ccccc1OC(F)F	-12	0	24*	8	28*	8.5*
Cc1cccc(-n2c(C)c(-c3ccccc3)[nH]c2=S)c1	-10	0	29*	1	33*	0
Cc1nc2ccccc2n1C(C)c1nc2ccccc2n1CC(=O)c1ccc(OC(F)(F)F)cc1 (configuration not stated)	/	/	-30	-2	/	/
O=C(CSc1nc2ccccc2[nH]1)N1CCN(C(=O)c2ccco2)CC1	-3	0	19*	2	1	-4
COC(=O)c1ccc(COC(=O)C2CCN(S(=O)(=O)c3ccccc3C(=O)OC)CC2)cc1	-14	0	-9	-13	/	/
COc1ccccc1C1Nc2cccc3cccc(c23)N1	-7	0	21*	0	34*	12*
CCCOc1cccc(OCC(=O)Nc2nc3ccccc3[nH]2)c1	12	0	25*	9	14	-3
Cn1c(CSCc2ccccc2)n[nH]c1=S	7	0	32*	5	7	0
C[C@H]1CN([C@@H](C)CO)C(=O)CCCn2cc(nn2)CO[C@@H]1CN(C)C(=O)NC1CCCCC1	/	/	9	1	/	/
C=CCn1c(=S)[nH]c2cc(C(=O)Nc3ccc(OC)c(OC)c3)ccc2c1=O	121	0	7	1	/	/
COC(=O)C1=C(C)N(Cc2ccc(C(F)(F)F)cc2)C(=NCc2ccc(OC)cc2)NC1c1ccccc1 (configuration not stated)	/	/	21*	/	-24	-35
CCCC(=O)Nc1c(-c2ccccc2)c(=O)c(C)nn1-c1ccccc1	-22	0	20*	10	-3	-7
SMILES	Mot1-301 SUMO	Efflux pump mplx	HGIII-sPLA2 inh	SKN-1 block	sPLA2 confirm	535nm interf
COc1cc(/C=C2/SC(=S)N(CC(=O)NNC(=O)c3ccc(F)cc3)C2=O)cc(OC)c1OC	/	/	3	-4	/	/
Cc1ccc2c(CN3CCN(c4ccc(Cl)c(Cl)c4)CC3)cc(=O)oc2c1	/	/	8	-13	/	/
NC(Cc1ccc(Cl)cc1)c1csc(Nc2cc(Oc3ccccc3)ncn2)n1 (configuration not stated)	/	/	27*	-5	20*	-13
c1ccc(CSc2ccc(-c3ccc4c(c3)OCO4)nn2)cc1	-8	0	23*	-2	1	-7
Cc1ccccc1NC(=O)c1ccc(CN2CC(=O)N3CCCCC3C2=O)cc1 (configuration not stated)	6	0	19*	4	-4	-3
CCC1=NN(C(=O)c2ccccc2[N+](=O)[O-])C(O)(c2ccccc2)C1 (configuration not stated)	/	/	23*	6	7	-1
CC(=O)N1CCN(C(=O)c2ccc(-c3cccc(C(F)(F)F)c3)o2)CC1	-3	0	-3	30	/	/
